# Bioassay records from PubChem.
# Shn3 3UTR inh: reduction of Shn3 3'UTR firefly luciferase signal, primary screen, Schnurri-3 inhibitor project, cell-based, Clone20 osteoblasts, set 2. Clone20 osteoblast Shn3 3'UTR firefly luciferase, 24 h. inhibition, % at 12.5 µM. 360,000 tested, 0.52% active. AID 588674, 2011;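 active = mean inhibition of at least 75% with every replicate also reaching 75%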;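 also: 0% = median of neutral control wells and 100% = pilot-screen positive control compound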
# PAX8 inh HTS: inhibitors of PAX8-driven TPO luciferase reporter, primary screen, RMG-I cells, single concentration | SteadyGlo, 24 h | 360,000 tested, 1.2% active | inhibition, % at 12.6 µM;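 active = mean replicate inhibition at least 60% with every replicate also reaching 60%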;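 also: luciferase light reporting Pax8 driven TPO promoter activity; plate controls were median of neutral control wells for no effect and mitoxantrone controls for full effect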
# EWS-Fli inh: EWS/Fli-driven NR0B1 reporter inhibitors, primary screen, A673 cells, NR0B1 luciferase, luminescence, MLPCN library; inhibition, % at 12.6 µM; 350,000 tested, 0.67% active; viability-normalised; AID 651661, 2012;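 active = mean inhibition of at least 50% after viability correction, with every replicate also passing that limit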;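 also: firefly luciferase signal divided by Alamar Blue viability fluorescence both relative to DMSO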
# TRPM1 prom inh: inhibitors of MITF-dependent TRPM1 promoter reporter, primary screen, cell-based, SK-MEL-5, single point, luciferase | SK-MEL-5 TRPM1 promoter luciferase, 24 h | inhibition, % at 12.5 µM | 330,000 tested, 0.83% active | AID 488899, 2010;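 active = mean inhibition across replicates of 60% or more, whatever share of single replicates reaches that level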
# LGR2 antag: inhibitors of bursicon-induced LGR2 CRE-luciferase signal, primary screen, cell-based, HEK293, CRE-luciferase reporter, bursicon stimulation; Drosophila bursicon receptor LGR2 (rickets); bursicon-stimulated, 4 h; inhibition, % at 9.99 µM; 380,000 tested, 0.35% active; AID 720647, 2013;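 active = drop in luminescence signal, shown as inhibition above about 50% in the replicate tests, limit read from the data, passing the limit was not always enough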;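 also: agonist challenge used bursicon conditioned medium at about half maximal strength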
# EBV LMP1 NFkB: EBV LMP1-driven NF-kappaB luciferase reporter inhibitors, primary screen, cell-based, luminescence, single point | 350,000 tested, 0.69% active | LMP1-induced NF-kappaB luciferase reporter cells | AID 504558, 2011 | inhibition, % at 12.5 µM; in the data active = inhibition above about 41%;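 also: 0% = neutral control wells and 100% = reference inhibitor control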
# Active calls of the source: *; ? = inconclusive; . = not tested or not shown; ! = repeats disagree. Hits are enriched below; roughly 2.2% of the tested compounds scored in any of these assays.
SMILES,Shn3 3UTR inh,PAX8 inh HTS,EWS-Fli inh,TRPM1 prom inh,LGR2 antag,EBV LMP1 NFkB
COCC(=O)NC[C@H]1[C@@H](c2ccccc2)[C@@H](CO)N1C(=O)c1ccccc1,.,-8,2,.,8,.
O=C(Nc1cccc(C(=O)O)c1)Nc1ccc2c(c1)OCO2,74,103*,79*,89*,97*,73*
COCCCN(Cc1cc(OC)c(OC)c(OC)c1)C(=S)Nc1cccc(Cl)c1,82*,25,11,.,22,5
C[C@@H]1CCCCO[C@@H](CN(C)C(=O)C2CCCCC2)[C@H](C)CN([C@H](C)CO)C(=O)c2cc(NS(=O)(=O)c3ccc(Cl)cc3)ccc2O1,.,79*,42,.,23,.
C[C@H]1CCCCO[C@@H](CN(C)C(=O)NC2CCCCC2)[C@@H](C)CN([C@@H](C)CO)C(=O)c2cc(NC(=O)Nc3ccc(F)cc3)ccc2O1,.,54,-6,.,25,.
CCC(=O)Oc1ccc2c(C)cc(=O)oc2c1C(=O)c1ccccc1,5,88*,11,6,12,4
COc1ccc(C#Cc2ccc([C@@H]3[C@@H](CO)N4C(=O)CN(C(=O)c5cccnc5)C[C@@H]34)cc2)cc1,.,6,2,.,30,.
CN(C)CCCNC(=O)[C@H]1[C@H](CO)[C@H]2Cn3c(ccc(C4=CCCC4)c3=O)[C@H]2N1CCC(F)(F)F,.,.,-15,.,-14,.
Cc1ccc(NC(=O)C2CC(=O)N/C(=N/N=C/c3ccco3)S2)cc1 (stereo unspecified),7,-9,.,0,8,-8
C[C@@H]1CN([C@@H](C)CO)C(=O)Cc2cc(NC(=O)Cc3cn(C)c4ccccc34)ccc2O[C@H]1CN(C)Cc1ccc(Oc2ccccc2)cc1,.,86*,29,.,7,.
Cc1cc(C)c(C(=O)/C=C/c2ccc(C(C)C)cc2)c(=O)[nH]1,-16,.,-3,15,80*,26
Nc1ncnc2c1c(-c1ccc(Oc3ccccc3)cc1)cn2C1CCCC1,90*,27,18,6,.,47*
O=C(NCCN1C(=O)S/C(=C\c2ccc(Cl)c([N+](=O)[O-])c2)C1=O)C1=COCCO1,6,70*,41,29,-15,2
COc1ccc(C(c2c(C)n(C)n(-c3ccccc3)c2=O)c2c(C)n(C)n(-c3ccccc3)c2=O)c(OC)c1OC,-10,-15,10,24,-3,80*
Cn1nnc2cc(C(=O)NC3CCCCC3)ccc21,-20,.,.,-13,.,59*
O=C(NCCCCc1ccccc1)c1ccccc1,-1,-11,-6,5,-6,5
C[C@@H]1CN([C@@H](C)CO)C(=O)c2cc(N(C)C)ccc2O[C@H]1CN(C)C(=O)Nc1ccc(C(F)(F)F)cc1,.,24,4,.,8,.
Cc1ccc(-n2ncc3c(N4CCCC(C)C4)ncnc32)c(C)c1 (stereo unspecified),-33,-189,-75,.,-71,-32
C[C@@H]1CCCCO[C@@H](CN(C)Cc2ccncc2)[C@H](C)CN([C@@H](C)CO)C(=O)c2cc(NC(=O)Nc3ccc(C(F)(F)F)cc3)ccc2O1,.,93*,12,.,11,.
O=C(c1ccc(Cl)cc1)c1cc([N+](=O)[O-])ccc1N1CCOCC1,9,43,59*,5,-18,12
CC(=O)Nc1ccc(OCC(O)CNC(C)C)cc1 (stereo unspecified),-15,-12,-7,10,0,51*
C/C=C/c1cnc2c(c1)C(=O)N([C@H](C)CO)C[C@H](C)[C@@H](CN(C)S(=O)(=O)c1ccc(F)cc1)O2,.,.,1,.,-1,.
O=C(NCC1CCCCC1)[C@@H]1[C@@H](CO)[C@@H]2Cn3c(ccc(-c4ccncc4)c3=O)[C@H]1N2,.,-10,1,.,1,.
CCOC(=O)C(C)(C)Sc1ncnc2nc[nH]c12,-13,.,.,-9,.,10
Cc1ccc(S(=O)(=O)Nc2cccc3c2O[C@@H](CN(C)S(=O)(=O)c2ccccc2)[C@H](C)CN([C@H](C)CO)C3=O)cc1,.,-2,0,.,0,.
SMILES,Shn3 3UTR inh,PAX8 inh HTS,EWS-Fli inh,TRPM1 prom inh,LGR2 antag,EBV LMP1 NFkB
CC(NC1=CC(=O)c2cccnc2C1=O)C(O)c1ccccc1 (stereo unspecified),-12,?,31,110*,-31,3
O=[N+]([O-])c1cccc2nc3ccccc3c(NCCCn3ccnc3[N+](=O)[O-])c12,-4,-6,-10,82*,.,3
C[C@H]1CN([C@@H](C)CO)S(=O)(=O)c2ccc(C#CCC3CCCC3)cc2O[C@H]1CN(C)C(=O)CN(C)C,.,64*,52,.,6,.
C=C(CN(C)C)C(=O)c1ccc(OC2OC(COC(C)=O)C(OC(C)=O)C(OC(C)=O)C2OC(C)=O)cc1 (stereo unspecified),98*,83*,40,115*,-11,-6
CCC(=O)Nc1ccc2c(c1)C(=O)N(C)C[C@H](OC)[C@H](C)CN(C(=O)c1ccccc1F)[C@H](C)CO2,.,8,-11,.,-5,.
COc1ccc(NC(=O)Nc2ccc3c(c2)CC(=O)N([C@H](C)CO)C[C@H](C)[C@H](CN(C)Cc2ccc(Cl)c(Cl)c2)O3)cc1,.,-9,-8,.,-14,.
C[C@H]1CN([C@@H](C)CO)S(=O)(=O)c2ccc(/C=C/c3ccccc3)cc2O[C@H]1CN(C)C(=O)Nc1cc(F)ccc1F,.,64*,16,.,6,.
O=C1CCCCCN1C(=O)c1ccccc1,-4,-10,-3,-2,10,18
CCN(CCN(C)C)C(=O)C1CCN(S(=O)(=O)c2c(C)noc2/C=C/c2ccccc2F)CC1,-8,36,.,45,-4,-7
c1ccc(-n2ncc3c(N4CCCCC4)ncnc32)cc1,9,21,75*,16,61*,41*
CCN1[C@@H]2Cn3c(ccc(-c4ccccc4F)c3=O)[C@H]1[C@@H](C(=O)NCc1ccc(F)cc1)[C@@H]2CO,.,-1,3,.,3,.
C[C@H]1CN([C@@H](C)CO)C(=O)c2cccc(NS(=O)(=O)c3ccc(F)cc3)c2O[C@H]1CN(C)Cc1ccccc1,.,-6,-4,.,5,.
C[C@H]1CCCCO[C@@H](CN(C)C(=O)Nc2ccccc2)[C@@H](C)CN([C@@H](C)CO)C(=O)c2cc(NC(=O)NC3CCCCC3)ccc2O1,.,24,-5,.,63*,.
O=C(CCl)Nc1cc2[nH]c(=O)[nH]c2cc1Br,-26,91*,?,57,5,3
Cc1noc(C)c1NC(=O)N(C)C[C@@H]1Oc2ccc(NC(=O)C3CC3)cc2CC(=O)N([C@@H](C)CO)C[C@H]1C,.,.,2,.,3,.
C[C@@H]1CN([C@H](C)CO)C(=O)c2c(c3ccccc3n2C)-c2ccccc2CO[C@@H]1CN(C)S(=O)(=O)c1ccc(C(F)(F)F)cc1,.,93*,9,.,53*,.
C[C@H](CO)N1C[C@H](C)[C@H](CN(C)C(=O)c2ccccc2)Oc2cc(/C=C/c3ccccc3)ccc2S1(=O)=O,.,40,8,.,-5,.
Cc1ccc(NC(=O)C2CC(=O)N/C(=N/N=C/c3ccco3)S2)cc1C (stereo unspecified),-7,118*,5,5,.,-26
